Anthrax LF prot: blocks Bacillus anthracis lethal factor protease. multiplex microsphere protease cleavage assay, LF. inhibition, % at 10 µM. AID 588501. P15917. hit rate 0.12% among 360,000
Target sequence (P15917 whole entry, looked up): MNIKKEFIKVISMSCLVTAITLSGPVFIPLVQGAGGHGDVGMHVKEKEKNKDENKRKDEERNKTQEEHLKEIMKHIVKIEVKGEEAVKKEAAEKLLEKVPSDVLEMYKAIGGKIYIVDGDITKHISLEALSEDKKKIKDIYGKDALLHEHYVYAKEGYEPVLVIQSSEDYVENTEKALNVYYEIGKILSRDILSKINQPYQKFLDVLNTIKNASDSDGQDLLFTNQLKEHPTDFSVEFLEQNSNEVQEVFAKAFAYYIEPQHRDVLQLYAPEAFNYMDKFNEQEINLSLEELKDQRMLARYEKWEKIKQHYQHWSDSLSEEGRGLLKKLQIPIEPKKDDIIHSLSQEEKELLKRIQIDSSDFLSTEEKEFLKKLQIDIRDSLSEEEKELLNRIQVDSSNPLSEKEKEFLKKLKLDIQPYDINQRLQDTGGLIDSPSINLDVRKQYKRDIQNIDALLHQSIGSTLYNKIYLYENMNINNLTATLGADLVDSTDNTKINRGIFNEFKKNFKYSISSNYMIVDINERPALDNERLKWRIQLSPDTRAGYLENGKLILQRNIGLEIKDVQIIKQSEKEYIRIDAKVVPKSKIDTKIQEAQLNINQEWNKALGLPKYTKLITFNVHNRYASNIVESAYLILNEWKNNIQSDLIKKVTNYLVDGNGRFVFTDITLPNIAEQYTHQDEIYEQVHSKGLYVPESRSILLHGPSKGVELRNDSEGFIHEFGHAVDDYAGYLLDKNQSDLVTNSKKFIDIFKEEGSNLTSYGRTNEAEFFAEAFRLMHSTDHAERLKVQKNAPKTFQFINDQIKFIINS
Autofluor counter: flagged as autofluorescent in microsphere protease counterscreen; compound autofluorescence counterscreen, microsphere flow cytometry; hits give high values; hit rate 3.1% among 360,000; fluorescence intensity (concentration not given with the values); in the data active = fluorescence intensity above about 16000; inconclusive = no clear call, values can overlap the other calls
BoNT F protease: blocks Botulinum neurotoxin F light chain protease | Multiplex microsphere protease cleavage assay, flow cytometry | inhibition, % at 10 µM | hit rate 0.22% among 360,000 | AID 588497; in the data active = inhibition above about 35%, passing the limit was not always enough; inconclusive = no clear call, values can overlap the other calls
BoNT-A LC inh2: blocks Botulinum neurotoxin A light chain protease. multiplex microsphere protease substrate cleavage, flow cytometry. inhibition, % at 10 µM. hit rate 0.17% among 360,000
Hits are given with their value; - = inactive; ? = inconclusive. This is a sample that favours compounds with a hit; in the whole collection about 3.5% have one here. Cut-off read from the data, not from the text of the source, unless noted: active = inhibition above about 30%; inconclusive = no clear call, values can overlap the other calls; inactive = below that.

SMILES | Anthrax LF prot | Autofluor counter | BoNT F protease | BoNT-A LC inh2
COC(=O)c1ccc2c(=O)n(CCO)c(=S)[nH]c2c1 | - | - | - | -
Cc1ccc(Cn2nnc(C(=O)Nc3cccc(C)c3C)c2N)cc1 | - | 19408 | - | ?
O=c1c2c(nc3c(-c4cccc(Br)c4)c[nH]n13)CCCC2 | - | 16678 | - | -
Cc1oc(-c2ccccc2F)nc1CN1CCC(C(=O)NCc2cccnc2)CC1 | - | 20391 | - | -
Cc1ccc(S(=O)(=O)NCC(C)n2cncn2)cc1C (stereo not drawn) | - | - | - | -
O=C(CCSCc1ccccc1Cl)N1CCN(c2cccc(Cl)c2)CC1 | - | 22753 | - | -
CC1(C)COC2(OC1)C(=O)N(CN1CCOCC1)c1ccccc12 | - | - | - | -
O=C(NCC1CCCO1)c1cccs1 (stereo not drawn) | - | 17278 | - | ?
COc1ccc(Nc2sc(C(=O)c3ccc(Cl)cc3)c(N)c2C(=O)Nc2ccccc2OC)cc1 | - | 22771 | - | -
O=C(c1cccn2c(=O)c3ccccc3nc12)N1CCN(Cc2ccc3c(c2)OCO3)CC1 | - | 20636 | - | -
O=C(c1cc(Cl)nc2ccccc12)N1CCN(Cc2ccc3c(c2)OCO3)CC1 | - | - | - | -
Cc1cc([N+](=O)[O-])ccc1NC(=O)CSc1nncn1-c1cccnc1 | - | - | - | -
CCNc1ccc(Br)cc(C(=O)/C=C/c2ccc(Cl)cc2)c1=O | - | - | - | -
CCN1C(=O)N2C[C@H]3CON(C)[C@H]3C[C@H]2c2ccccc21 | - | - | - | -
CCCn1c(=S)[nH]c2cc(C(=O)N3CCc4ccccc43)ccc2c1=O | - | 21147 | - | -
O=S(=O)(Nc1ccccc1F)c1ccc2nsnc2c1 | - | - | - | -
CC(Oc1ccc(Cl)cc1Cl)c1nc(-c2ccc(NC(=O)c3ccncc3)cc2)no1 (stereo not drawn) | - | 21041 | - | -
COc1ccc(NC(=O)C2CCCCN2S(=O)(=O)c2ccc(F)cc2)c(OC)c1 (stereo not drawn) | - | 17466 | - | -
CC1CCCCC12NC(=O)N(CC(=O)N1CCN(C(=O)c3ccco3)CC1)C2=O (stereo not drawn) | - | - | - | -
N#Cc1c(-c2ccc(F)cc2)nc2n(c1=O)CCS2 | - | 22077 | - | -
O=S1(=O)CC(N2CCN(CC3CC3)CC2)CN1CCc1ccccc1 (stereo not drawn) | - | - | - | -
COC(=O)Nc1ccc(S(=O)(=O)N2CCCc3ccccc32)cc1 | - | 16570 | - | -
NC(=O)C1CCN(CCC(=O)Nc2ccc(Br)cc2)CC1 | - | 23853 | - | -
CS(=O)(=O)N1CCN(c2ccccc2NC(=O)c2cc(Br)ccc2Cl)CC1 | - | - | - | -
Cc1ccc(C2=NC(C)(C)NC2=O)cc1 | - | - | - | -
SMILES | Anthrax LF prot | Autofluor counter | BoNT F protease | BoNT-A LC inh2
CSc1nsc(SC)c1NC(=O)OCc1ccccc1 | - | - | - | -
CCCOc1ccc(C(=O)c2nc3c(n2O)CCCCC3)cc1 | - | 23225 | - | -
O=C(CN1CCC(NC(=O)c2ccc(F)cc2)CC1)NCc1ccccc1F | - | 17206 | - | -
Cn1c(SCCOc2ccc(F)cc2)nnc1-c1ccncc1 | - | - | - | -
CC(C)N(CCNC(=O)C1CCCN(c2ncnc3c2nc2n3CCCCC2)C1)Cc1ccccc1 (stereo not drawn) | - | - | - | -
O=C(NCCCNC(=O)c1ccc(F)cc1)c1ccc(F)cc1 | - | - | 57 | -
Cc1c(Br)c(O)c(Br)c2sc(=O)oc12 | - | - | - | -
CCOC(=O)CNC(=O)COc1coc(CN2CCN(c3ccccc3)CC2)cc1=O | - | - | - | -
C[C@@H]1CCCCO[C@@H](CN(C)C(=O)C2CCCCC2)[C@@H](C)CN([C@H](C)CO)C(=O)c2cc(NC(=O)NC3CCCCC3)ccc2O1 | - | - | - | -
COC(=O)c1ccc(-n2cncn2)c(F)c1 | - | 23526 | - | ?
CCCn1[nH]cc(SC)c(=O)c1=O | - | 16432 | - | ?
COc1ccc(CNC(=O)/C=C/c2cc([N+](=O)[O-])ccc2OC(F)F)cc1OC | - | 18771 | - | ?
COc1ccc(N2C(=O)CC(N3CCN(c4ccc(S(C)(=O)=O)cc4)CC3)C2=O)cc1 (stereo not drawn) | - | 18815 | - | -
CN(C)C(=O)c1ccc(NC(=O)c2cc(-n3cnnc3)ccc2Cl)cc1 | - | - | - | -
Cc1cccc(NC(=O)Cn2cccc2)c1 | - | 20306 | - | -
O=C(CSc1nc2ccccc2c(=O)n1NC(=O)Cc1ccccc1)NCc1ccccc1 | - | 23372 | - | -
Cc1ccc(C)c(NC(=O)CCC(=O)NN=C2CCCC2)c1 | - | - | - | -
CCC1Oc2ccc(C)cc2N(CC(=O)N(Cc2ccc3c(c2)OCO3)CC2CCCO2)C1=O (stereo not drawn) | - | 24977 | - | -
Cc1nc2ccccc2c(=O)n1NC(=O)c1ccc(Cl)cc1 | - | - | - | -
Clc1ccccc1-c1nn2c(COc3ccccc3)nnc2s1 | - | - | - | -
Cc1ccccc1Cn1cc(NC(=O)c2noc3c2CC(C(C)(C)C)CC3)cn1 (stereo not drawn) | - | 16905 | - | ?
O=C(Nc1ccc(N2CCCC2)cc1)c1cccc(F)c1 | - | 19303 | - | -
CCOc1cc(C(=O)OCC(=O)Nc2cc(C)on2)cc(OCC)c1OCC | - | 22120 | - | -
CCOc1ccc(OCCC(=O)OCC(=O)Nc2ccc3c(c2)OCCO3)cc1 | - | - | - | -
Cc1ccc(S(=O)(=O)NCc2ccccc2)cc1C(=O)NC1CCC(C)CC1 (stereo not drawn) | ? | - | ? | ?
SMILES | Anthrax LF prot | Autofluor counter | BoNT F protease | BoNT-A LC inh2
CCC(C)(C(=O)NC1CCCCC1)N(C(=O)CNC(C)=O)c1c(C)n(C)n(-c2ccccc2)c1=O (stereo not drawn) | - | - | - | -
Cc1ccc(C(=O)Nc2cc(=O)n(C)c(=O)n2C)o1 | - | 22513 | - | ?
C/C(N)=C(/C#N)C(=O)CSc1cc(Cl)ccc1Cl | - | - | - | -
Cn1cncc1C#Cc1c(C=O)[nH]c2ccccc12 | - | - | - | -
O=S(=O)(NCc1cccs1)c1cccc2cccnc12 | - | 17165 | - | -
CCOC(=O)c1cccc(NS(=O)(=O)c2c(C)[nH]c(C)c2C(=O)N2CCCC2)c1 | - | - | - | -
CCn1c(SCc2cccc(C(F)(F)F)c2)nnc1-c1ccco1 | - | 22937 | - | -
O=C(CN1C(=O)COc2ccc(Cl)cc21)Nc1ccc2c(c1)OCCO2 | - | 17358 | - | ?
CC(C)(C)C1CCc2onc(C(=O)NCc3ccc(F)cc3)c2C1 (stereo not drawn) | - | 22455 | - | -

Bioassay records from PubChem.
